The source of these data is PubChem BioAssay (NCATS).

A short description of experiment [1]: Drug repurposing screens with cells derived from glioblastoma tumor samples (AID 1345199). Further: nearly all actives have a fitted effect of over 40% in size. Further: potency means the concentration at half of the fitted maximal effect. On activity, negative = cell killing: on the % scale 0 is the no-effect control and ±100 the full control effect. The conditions noted are these: GBM patient neurospheres viability, ATP luminescence, 48 h. An outline of the steps:
(§1)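 Four patient lines of CD133+ GBM neurospheres were screened at several concentrations; hits were retested in those lines plus three slower-growing GBM lines, using 48-hour treatment and ATP-based viability.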

In experiment [2] the test system is astro (control astrocytes). The experiment is described as above. To be noted: viability, ATP luminescence, 48 h; series mostly up to 45.9 µM. An outline of the steps: as §1
The test system of experiment [3] is Tov112D. Put plainly: Primary qHTS to identify gynecologic anti-cancer compounds using libraries of approved drugs and bioactive compounds (AID 1345084). Further: nearly all actives have a fitted effect of over 55% in size. Further: potency means the concentration at half of the fitted maximal effect. To be noted: Gynecologic cancer cell panel viability, ATPlite luminescence, 48 h; series mostly up to 57.5 µM. An outline of the steps:
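Five-point cytotoxicity, 48 h drug exposure at 37 C, 5% CO2, on cells seeded 16 h beforehand. ATP content read by ATPlite luminescence.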
On the technique in general: In qHTS, concentration-response curves come from the screen itself.

Experiment [4] concerns the target Nuclear receptor subfamily 1 group I member 2 (Rattus norvegicus) (UniProt Q9R1A7). Put plainly: qHTS assay for small molecule activators of the rat pregnane X receptor (rPXR) signaling pathway (AID 651751; call rule not given here; further: 0% is about no effect). The conditions noted are these: rPXR reporter cells, luciferase (One-Glo), 24 h.
The nature of experiment [5]: qHTS assay to identify inhibitors of the type 1 interferon - major histocompatibility complex class I in skeletal muscle: Counter screen cell viability and HiBit confirmation (AID 1347412). Further: potency means the concentration at half of the fitted maximal effect; nearly all actives have a fitted effect of over 60% in size. The conditions noted are these: iHSKM muscle cells + IFN-b, HiBiT or CellTiter-Glo, 24 h; HiBiT. Put shortly: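 After 24 h with human IFN-beta (4 ng/ml) and compound titrations (top 46 uM final, 1:3, 12 points), HLA-B HiBit myoblasts were lysed for either Nano-Glo HiBiT luminescence or CellTiter Glo viability on paired plates.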

Experiment [6] can be described thus: qHTS assay for small molecule activators of the human pregnane X receptor (PXR) signaling pathway (AID 720659; call rule not given here; further: 0% is about no effect). To be noted: DPX-2 HepG2 CYP3A4-luciferase, 24 h; series mostly up to 92.3 µM.
Where [7] appears, read: at 91.6 µM (top of the series), tumour line B.
Where [8] appears, read: at 45.9 µM (top of the series), tumour line B.
Setting [9] is: at 45.9 µM (top of the series), tumour line D.

Where “and” joins values, the source holds several entries; their conditions need not be identical. Equal values may be shown once. Inconclusive results are not listed. Calls of active or inactive are those of the source. Unless noted, the call rests on the fitted dose curve; in most records, active means well fitted curve in the direction sought with a large enough effect; inconclusive means small, poorly fitted or top-dose-only effect, or another doubt; inactive means no such curve, though single readings can be large; an effect the other way counts as inactive or inconclusive.

Sequence of Nuclear receptor subfamily 1 group I member 2 (Rattus norvegicus) (Q9R1A7 whole entry, looked up): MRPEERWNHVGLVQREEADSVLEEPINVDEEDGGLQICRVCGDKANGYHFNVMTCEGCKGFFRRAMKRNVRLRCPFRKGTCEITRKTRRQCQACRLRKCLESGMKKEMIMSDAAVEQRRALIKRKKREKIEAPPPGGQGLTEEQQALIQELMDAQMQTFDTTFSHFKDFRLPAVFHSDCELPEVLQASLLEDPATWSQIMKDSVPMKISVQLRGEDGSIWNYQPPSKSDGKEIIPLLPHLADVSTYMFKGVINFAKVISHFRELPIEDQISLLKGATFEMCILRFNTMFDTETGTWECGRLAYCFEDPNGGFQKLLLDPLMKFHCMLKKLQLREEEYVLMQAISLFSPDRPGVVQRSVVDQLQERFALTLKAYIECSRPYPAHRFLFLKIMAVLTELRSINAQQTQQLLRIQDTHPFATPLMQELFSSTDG

Consider `COc1ccc2c3c1O[C@H]1[C@@H](O)C=C[C@H]4[C@@H](C2)N(C)CC[C@@]341`, for which the activity, negative = cell killing in experiment [1] (setting [7]) is -11% (inactive); in experiment [1] (at 91.6 µM (top of the series), tumour line D) it was -4.9% (inactive). Besides, the Potency in experiment [1] (tumour line A) is 44.7 µM (active). Moreover, the Potency entry in experiment [2] was “inactive”.

Consider `CCOP(=S)(OCC)O/N=C(\C#N)c1ccccc1`, for which the Potency result in experiment [3] was “inactive”. Moreover, the activity, negative = cell killing in experiment [1] (setting [8]) is 9.02% (inactive); in experiment [1] (setting [9]), -6.28% (inactive). In addition, the max response in experiment [4] was -0.568% (inactive).

On to `CC[C@H](O)C(C[C@H](C)N(C)C)(c1ccccc1)c1ccccc1`, for which the activity, negative = cell killing in experiment [1] (at 108 µM (top of the series), tumour line B) is -29.7% (inactive). Besides, the values for the Potency in experiment [1] (tumour line A) and in experiment [1] (tumour line D) were 44.7 µM (active) and 70.8 µM (active), respectively.

Turning to `ClC1=C(Cl)C2(Cl)C(CBr)CC1(Cl)C2(Cl)Cl` (configuration not stated), the Potency result in experiment [3] and in experiment [2] was “inactive” in each case.

Consider `COCC(=O)N(c1c(C)cccc1C)C(C)C(=O)OC` (configuration not stated), for which the Potency entry in experiment [3] and in experiment [2] was “inactive” each time. Moreover, the activity, negative = cell killing was -6.18% (inactive) in experiment [1] (setting [8]) and -6.37% (inactive) in experiment [1] (setting [9]). Further, the max response in experiment [4] is 3.13% (inactive).

On to `NC1(c2ccccc2)CCCCC1`, for which, in experiment [1] (setting [7]), the activity, negative = cell killing is -7.4% (inactive). Also, the Potency in experiment [1] (tumour line A) was 63.1 µM (active). Besides, the Potency entry in experiment [2] is “inactive”.

In the case of `C[C@@H]1O[C@@H](O[C@@H]2C=C3CC[C@@H]4[C@H](CC[C@]5(C)[C@@H](c6ccc(=O)oc6)CC[C@]45O)[C@@]3(C)CC2)[C@H](O)[C@H](O)[C@H]1O`, the Potency in experiment [2] is 0.0282 µM (active); in experiment [5], 12.5 nM (active).

As to `COP(=S)(OC)Oc1ccc(Sc2ccc(OP(=S)(OC)OC)cc2)cc1`, the Potency result in experiment [3] was “inactive”. Further, the max response in experiment [4] is 1.29% (inactive). In addition, the compound was classed as inactive in experiment [6].

With `CCCCCCCCC(=O)NCc1ccc(O)c(OC)c1`, the results for the activity, negative = cell killing in experiment [1] (setting [8]) and in experiment [1] (setting [9]) were -1.62% (inactive) and -6.9% (inactive), respectively. Further, the Potency in experiment [1] (tumour line A) was 12.6 µM (active). The Potency entry in experiment [2] is “inactive”. In addition, the max response in experiment [4] was 2.01% (inactive). In addition, the compound was classed as inactive in experiment [6].

For the compound `CC(C)(C)OC(=O)c1ncn2c1[C@@H]1CCCN1C(=O)c1c(Br)cccc1-2`, the Potency result in experiment [3] and in experiment [2] was “inactive” each time. Moreover, the activity, negative = cell killing in experiment [1] (setting [8]) is -9.06% (inactive); in experiment [1] (setting [9]) it was -11.3% (inactive).

Consider `C[C@@H]1C[C@@H]([C@H](O)CC2CC(=O)NC(=O)C2)C(=O)[C@@H](C)C1`, for which the Potency in experiment [3] was 0.562 µM (active); in experiment [5], 701 nM (active) and 222 nM (active).

For the compound `CCCC[N+]1(C)[C@@H]2CC(OC(=O)[C@H](CO)c3ccccc3)C[C@H]1[C@@H]1O[C@@H]12` (some centres not stated), the Potency result in experiment [3] and in experiment [2] was “inactive” throughout. The activity, negative = cell killing in experiment [1] (setting [8]) was -7.47% (inactive).

With `COP(=S)(OC)Oc1ccc(S(N)(=O)=O)cc1`, the Potency entry in experiment [3] and in experiment [2] was “inactive” in each case. Also, the values for the activity, negative = cell killing in experiment [1] (setting [8]) and in experiment [1] (setting [9]) were -9.2% (inactive) and -4.94% (inactive), respectively.

For the compound `O=C(N[C@@H]1N=C(c2ccccc2F)c2cccc3c2N(CC3)C1=O)c1cc2ccccc2[nH]1`, the activity, negative = cell killing was -3.52% (inactive) in experiment [1] (setting [8]) and -3.25% (inactive) in experiment [1] (setting [9]).

With `COc1cc(N)c(Cl)cc1C(=O)NC1CN2CCC1CC2` (configuration not stated), the Potency result in experiment [3] and in experiment [2] was “inactive” throughout. Moreover, the activity, negative = cell killing was -1.32% (inactive) in experiment [1] (setting [8]) and 1.82% (inactive) in experiment [1] (setting [9]).

Consider `Cc1nnc2n1-c1sc(CCc3ccc(CC(C)C)cc3)cc1C(c1ccccc1Cl)=NC2C` (configuration not stated), for which, in experiment [3], the Potency result is “inactive”. Also, in experiment [2], the Potency was 35.5 µM (active).

With `CC[n+]1c(-c2ccccc2)c2cc(N)ccc2c2ccc(N)cc21`, the Potency in experiment [3] was 1.41 µM (active). Further, the max response in experiment [4] is -4.84% (inactive). In addition, the call in experiment [6] was inactive.

For `CCCCCCCCCCCC[N+](C)(C)CCOc1ccccc1`, the Potency is 12.6 µM (active) in experiment [1] (tumour line A), 15.8 µM (active) in experiment [1] (tumour line B) and 11.2 µM (active) in experiment [1] (tumour line D). Further, in experiment [4], the max response was -13.8% (inactive).

Take `c1ccc2nc(N3CCNCC3)ccc2c1`: in experiment [3], the Potency result is “inactive”. Further, the Potency in experiment [2] was 12.6 µM (active).

Regarding `CC[C@]1(O)CC[C@H]2[C@@H]3CCC4=CCCC[C@@H]4[C@H]3CC[C@@]21C`, the activity, negative = cell killing in experiment [1] (setting [8]) is -25.8% (inactive). Also, the Potency in experiment [1] (tumour line A) was 10 µM (active).

Consider `COc1ccc(C(=O)N2CCCC2=O)cc1`, for which the Potency entry in experiment [3] and in experiment [2] was “inactive” each time. In addition, the figures for the activity, negative = cell killing in experiment [1] (setting [8]) and in experiment [1] (setting [9]) were -4.07% (inactive) and -13.6% (inactive), respectively.

With `CC(=O)OC1(c2ccccc2)CCN(CCc2ccccc2)CC1`, the Potency result in experiment [3] and in experiment [2] was “inactive” each time.

Consider `COc1ccc2c(C(=O)c3ccc(Cl)cc3)c(C)n(CC(=O)O)c2c1`, for which the figures for the activity, negative = cell killing in experiment [1] (setting [8]) and in experiment [1] (setting [9]) were -15.8% (inactive) and -19.1% (inactive), respectively. The Potency result in experiment [2] was “inactive”.

As for `O=C(N[C@H]1N=C(c2ccccc2F)c2cccc3c2N(CC3)C1=O)c1cc2ccccc2[nH]1`, the Potency entry in experiment [3] and in experiment [2] was “inactive” each time. Further, in experiment [1] (setting [8]), the activity, negative = cell killing is 9.35% (inactive).

With `Cc1ccc(N=CN(C)C=Nc2ccc(C)cc2C)c(C)c1`, the Potency result in experiment [3] is “inactive”. Besides, the activity, negative = cell killing in experiment [1] (setting [8]) is -15.5% (inactive); in experiment [1] (setting [9]), -9.79% (inactive). The max response in experiment [4] was 4.54% (inactive). Besides, the compound was called inactive in experiment [6].

For `CC(C)=CCN1CC[C@@]2(C)c3cc(O)ccc3C[C@@H]1[C@@H]2C`, the Potency entry in experiment [3] and in experiment [2] was “inactive” each time. In addition, the activity, negative = cell killing in experiment [1] (setting [7]) was -12.8% (inactive). For the same compound, in experiment [1] (tumour line A), the Potency was 25.1 µM (active).

In the case of `CC[C@H]1C[C@@H]2C[C@H]3c4[nH]c5ccc(OC)cc5c4CCN(C2)[C@@H]13`, the Potency result in experiment [3] and in experiment [2] was “inactive” in each case.

Consider `O=C(CCl)c1ccc(Cl)cc1Cl`, for which, in experiment [3], the Potency entry was “inactive”. For the same compound, the activity, negative = cell killing in experiment [1] (setting [9]) was -23.6% (inactive). In experiment [2], the Potency is 12.6 µM (active). In experiment [4], the max response was -0.907% (inactive). Also, the outcome in experiment [6] was inactive.
